We go through five compounds from PubChem BioAssay.

Assay [1] is described as follows: compound effects on lung adenocarcinoma cell viability – A549, calcein-AM fluorescence, 48 h, basal, profiling panel (AID 1162). Also: test concentration not given here. The note with it: higher = more signal.
A short description of assay [2]: compound effects on differentiated 3T3-L1 adipocyte viability – cell-based, 3T3-L1 adipocytes, calcein-AM fluorescence, 48 h, basal, profiling panel (AID 1163). Also: test concentration not given here. The note with it: 3T3-L1 adipocytes viability, higher = more signal.
Assay [3] is described as follows: compound effects on hepatocellular carcinoma cell viability – HepG2, calcein-AM fluorescence, 48 h, basal, profiling panel (AID 1164). Also: test concentration not given here. The note with it: higher = more signal.
The nature of assay [4]: compound effects on multiple myeloma cell viability – MM1S, calcein-AM fluorescence, 48 h, basal, profiling panel (AID 1165).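 Also: viability of MM1S multiple myeloma cells under basal unstimulated conditions; test concentration not given here.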 The note with it: higher = more signal.
Assay [5] can be described thus: calcein-AM signal in unstimulated myeloma cells – cell-based, calcein-AM fluorescence, 48 h, PK04 Diversity Set, profiling panel (AID 1166).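 Also: cells grown under basal conditions without added stimulus; test concentration not given here.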 The note with it: RPMI8226 myeloma viability, higher = more signal.
The nature of assay [6]: JC-1 mitochondrial signal, unstimulated HepG2 cells – cell-based, JC-1 fluorescence, 24 h, 100 nL compound, profiling panel (AID 1167). Also: test concentration not given here. The note with it: HepG2 mitochondrial potential, higher = more signal.
Assay [7] in a line: JC-1 mitochondrial signal, unstimulated adipocytes – cell-based, JC-1 fluorescence, 3T3-L1 adipocytes, 24 h, 100 nL compound, profiling panel (AID 1168). Also: test concentration not given here. Particulars: JC-1 mitochondrial fluorescence, higher = more signal, called active from +8 up or from −8 down.
The nature of assay [8]: JC-1 mitochondrial signal, unstimulated myeloma cells – cell-based, JC-1 fluorescence, RPMI8226, 24 h, 100 nL compound, profiling panel (AID 1169). Also: test concentration not given here. The note with it: JC-1 mitochondrial potential fluorescence, higher = more signal.
Assay [9] is described as follows: JC-1 mitochondrial signal, unstimulated MM1S myeloma – cell-based, JC-1 fluorescence, 24 h, 100 nL compound, profiling panel (AID 1170). Also: test concentration not given here. The note with it: MM1S mitochondrial potential, higher = more signal.
Assay [10] is described as follows: resazurin metabolic signal in A549 cells – cell-based, resazurin fluorescence, 24 h, PK04 Diversity Set, profiling panel (AID 1171). Also: test concentration not given here. Particulars: A549 viability, higher = more signal, called active from +8 up or from −8 down. For orientation: The colour change of resazurin is a common sign of viable cells or microbes.
Assay [11] can be described thus: resazurin metabolic signal in HepG2 cells – cell-based, resazurin fluorescence, 24 h, PK04 Diversity Set, profiling panel (AID 1172). Also: test concentration not given here. Particulars: HepG2 viability, higher = more signal.
A short description of assay [12]: budding yeast growth changes without added modifier – OD600, strain BY4716, 24 h, basal condition, primary screen (AID 1173). Particulars: S. cerevisiae BY4716 growth, OD600, 24 h; higher = more signal, called active from +8 up or from −8 down.
Assay [13] can be described thus: viability profiling in MM1S myeloma cells – cell-based, resazurin fluorescence, basal, 24 h, PK04 Diversity Set, profiling panel (AID 1174). Also: test concentration not given here. Particulars: higher = more signal, called active from +8 up or from −8 down.
In assay [14] the target is Dihydroorotate dehydrogenase (quinone), mitochondrial (Plasmodium falciparum (isolate 3D7)) (UniProt Q08210). In words: inhibition of P. falciparum DHODH – biochemical, C-terminal His tag, absorbance 600 nm, primary screen (AID 1175).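 Also: recombinant parasite enzyme with a five histidine tag at its C terminus; test concentration not given here.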 The note with it: PfDHODH enzyme, DCIP absorbance 600 nm; higher = more signal, called active from +8 up or from −8 down.
Dihydroorotate dehydrogenase (quinone), mitochondrial (Plasmodium falciparum (isolate 3D7)), sequence (Q08210 whole entry, looked up): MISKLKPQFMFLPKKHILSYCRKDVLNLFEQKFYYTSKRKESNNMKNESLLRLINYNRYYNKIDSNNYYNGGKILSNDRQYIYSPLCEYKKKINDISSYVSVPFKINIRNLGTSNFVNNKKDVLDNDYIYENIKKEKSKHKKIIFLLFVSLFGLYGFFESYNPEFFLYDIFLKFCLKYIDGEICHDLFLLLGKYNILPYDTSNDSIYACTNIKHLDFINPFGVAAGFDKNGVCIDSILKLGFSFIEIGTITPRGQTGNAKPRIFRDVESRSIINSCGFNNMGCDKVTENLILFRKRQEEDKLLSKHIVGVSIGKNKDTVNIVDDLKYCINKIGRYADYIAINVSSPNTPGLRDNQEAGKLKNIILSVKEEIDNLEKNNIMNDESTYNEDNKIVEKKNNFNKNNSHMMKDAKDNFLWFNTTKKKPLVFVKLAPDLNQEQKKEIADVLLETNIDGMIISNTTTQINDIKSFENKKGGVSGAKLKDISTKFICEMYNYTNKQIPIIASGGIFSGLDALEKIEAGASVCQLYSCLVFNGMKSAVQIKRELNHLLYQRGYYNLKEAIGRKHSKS
Assay [15] is described as follows: inhibition of PAO1 biofilm formation – strain PAO1, LB-PBS medium, absorbance 600 nm, primary screen (AID 1176). Also: test concentration not given here. Particulars: P. aeruginosa PAO1 growth/biofilm, A600, 12 h; higher = more signal.
Assay [16] can be described thus: growth modulation of vineyard yeast isolate – strain RM11-1a, OD600, basal, 24 h, primary screen (AID 1177).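 Also: cultures grown under basal conditions with no added stressor; test concentration not given here.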 The note with it: S. cerevisiae RM11-1a growth, OD600, 24 h; higher = more signal, called active from +8 up or from −8 down.
The nature of assay [17]: growth of efflux-deficient E. coli DRC39 – strain DRC39, OD650, 24 h, E. coli filamentation inducers, primary screen (AID 1178).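 Also: growth measured as culture turbidity by optical density at 650 nm; test concentration not given here.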 The note with it: E. coli DRC39 acrAB, higher = more signal, called active from +8 up or from −8 down.
Assay [18] in a line: growth of efflux-deficient E. coli DRC39 – strain DRC39, OD650, 48 h, E. coli filamentation inducers, primary screen (AID 1179).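 Also: screen aims at cell division blockers that make cells filament.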 The note with it: E. coli DRC39 delta-acrAB growth, higher = more signal, called active from +8 up or from −8 down.
Assay [19] in a line: viability profiling in RPMI8226 myeloma cells – cell-based, resazurin fluorescence, basal, 24 h, PK04 Diversity Set, profiling panel (AID 1180).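 Also: RPMI8826 multiple myeloma cell line at 5000 cells per well; test concentration not given here.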 Particulars: higher = more signal.
The target in assay [20] is E3 ubiquitin-protein ligase XIAP (Homo sapiens) (UniProt P98170). In words: small molecules binding XIAP protein – biophysical, small-molecule microarray, fluorescence 635 nm, primary screen (AID 1181).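 Also: score merges 667 nm emission and signal to noise over triplicate slides.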 Particulars: higher = more signal.
E3 ubiquitin-protein ligase XIAP (Homo sapiens), sequence (P98170 whole entry, looked up): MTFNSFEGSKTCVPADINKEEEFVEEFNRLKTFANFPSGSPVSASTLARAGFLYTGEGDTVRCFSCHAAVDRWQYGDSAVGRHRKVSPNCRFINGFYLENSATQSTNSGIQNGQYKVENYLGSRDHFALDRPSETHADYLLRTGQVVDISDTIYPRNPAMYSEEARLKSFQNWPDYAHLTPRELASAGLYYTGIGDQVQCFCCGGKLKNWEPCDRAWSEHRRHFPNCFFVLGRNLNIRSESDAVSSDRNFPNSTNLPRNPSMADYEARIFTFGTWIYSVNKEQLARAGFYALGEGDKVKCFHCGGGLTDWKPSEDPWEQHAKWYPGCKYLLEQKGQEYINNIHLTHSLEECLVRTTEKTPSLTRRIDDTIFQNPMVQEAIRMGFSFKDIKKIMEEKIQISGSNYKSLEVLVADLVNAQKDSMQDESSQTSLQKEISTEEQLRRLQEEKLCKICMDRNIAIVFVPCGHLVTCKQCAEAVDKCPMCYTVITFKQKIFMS

The source made the active and inactive calls. Unless noted, no rule for the calls is given here.

Regarding `COCCOC(=O)N1C(=O)[C@@]2(c3cc(C#CCCO)ccc31)[C@H](C(N)=O)[C@H]1C(=O)O[C@H](c3ccccc3)[C@H](c3ccccc3)N1[C@@H]2c1ccc(O)cc1`, the z-score is -0.272 in [1]; 0.24 in assay [2]; -0.05 in assay [3]; 0.0119 in [4]; -1.2 in assay [5]; -0.537 in assay [6]. Moreover, the z-score in assay [7] is -0.142 (inactive); in assay [8] it was -0.105; in assay [9], 0.0477; in assay [10] it was -0.3 (inactive); in [11] it was -0.256; in [12], -0.089 (inactive). In addition, the z-score in assay [13] is 0.0773 (inactive); in assay [15], 0.181 (inactive); in assay [16] it was -0.204 (inactive); in assay [17] it was 0.125 (inactive); in assay [18] it was -0.176 (inactive); in assay [19], -0.104. Also, the results for the composite z-score in [14] and in assay [20] were -0.176 (inactive) and 0.142, respectively.

For the compound `C=CCC(OC(C)=O)[C@@H]1[C@@H](N(Cc2cccc3ccccc23)C(=O)c2ccc(-c3ccccc3)cc2)c2cc(OCCCO)ccc2N1C(=O)c1ccc2ccccc2c1` (stereo not given in full), the z-score in assay [1] is -0.525; in [2], -0.526; in [3], -0.62; in [4], 0.279; in assay [5] it was -0.494; in assay [6], 1.62. The z-score in assay [7] was -0.693 (inactive); in assay [8], -0.011; in assay [9], -0.000791; in assay [10], 1.09 (inactive); in [11], 0.256; in [12], 1.04 (inactive). Further, the z-score in [13] was 0.163 (inactive); in assay [15], 0.845 (inactive); in assay [16], 0.132 (inactive); in assay [17] it was 0.0986 (inactive); in assay [18] it was 0.295 (inactive); in assay [19], 1.23. The composite z-score is -0.149 (inactive) in assay [14] and 0.0463 in assay [20].

As to `COC(=O)[C@@]1(Cc2ccc(OC)cc2)[C@H]2c3cc(C(=O)N(C)C)n(Cc4ccc(S(C)(=O)=O)cc4)c3C[C@H]2CN1C(=O)c1ccccc1`, the z-score was 2.88 in assay [1]; 0.449 in [2]; 1.13 in assay [3]; 0.636 in assay [4]; 1.51 in assay [5]; 3.14 in [6]. In addition, the z-score is -0.572 (inactive) in assay [7]; 0.484 in assay [8]; -1.11 in [9]; 0.0073 (inactive) in assay [10]; 0.0042 in assay [11]; 0.0274 (inactive) in assay [12]. The z-score in assay [13] was -0.19 (inactive); in [15], 2.2 (inactive); in assay [16], -2.36 (inactive); in assay [17], 0.366 (inactive); in assay [18], -0.441 (inactive); in assay [19], 0.766. The composite z-score is -1.4 (inactive) in assay [14] and -0.0139 in assay [20].

`[N-]=[N+]=Nc1ccccc1[C@H]1OC(c2ccc(OCCCO)cc2)=N[C@@]1(CCS(=O)(=O)c1ccccc1)C(N)=O`: the z-score in assay [1] is 0.0833; in assay [2], 0.733; in [3] it was 0.0844; in assay [4] it was -0.57; in assay [5], 0.0418; in assay [6] it was -0.93. Further, the z-score was -0.235 (inactive) in assay [7]; -1.07 in [8]; 0.296 in assay [9]; 0.985 (inactive) in [10]; -0.183 in assay [11]; -1.06 (inactive) in [12]. Also, the z-score was 0.952 (inactive) in assay [13]; 0.897 (inactive) in [15]; -0.167 (inactive) in assay [16]; 0.981 (inactive) in [17]; -0.319 (inactive) in [18]; 0.187 in [19]. The composite z-score is 0.22 (inactive) in assay [14] and 0.291 in assay [20].

In the case of `[N-]=[N+]=NCc1ccccc1[C@@H]1OC(c2ccc(OCCCO)cc2)=N[C@]1(Cc1ccccc1)C(N)=O`, the z-score was 0.88 in assay [1]; 1.5 in [2]; 0.493 in assay [3]; -0.527 in assay [4]; -1.63 in assay [5]; 1.49 in assay [6]. Besides, the z-score in assay [7] was -0.534 (inactive); in [8], -0.75; in assay [9], -1.1; in assay [10], 0.479 (inactive); in [11] it was 0.854; in assay [12], -2.19 (inactive). The z-score is -0.422 (inactive) in assay [13]; 0.177 (inactive) in assay [15]; 0.895 (inactive) in [16]; 0.671 (inactive) in [17]; -0.492 (inactive) in assay [18]; -0.0348 in [19]. Besides, the composite z-score in assay [14] is -0.717 (inactive); in assay [20] it was 0.319.
